Measured values taken from PubChem BioAssay (EPA / NIEHS).
Records with an inconclusive call do not appear. The source made the active and inactive calls. The calls were made as follows, unless noted: active = hit-call score of the fitted dose curve at least 0.9, where 1 is the maximum; inconclusive = response in the unintended direction; inactive = score below 0.9.

Assays:
[1] = TOX21_p53_BLA_p2_viability: Viability Assessment in the Tox21 HCT-116 p53 Agonism Beta-lactamase Assay, Phase 2 (AID 2283591);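 also: compound exposure lasted 16 h at 37 °C; actives lower the ATP signal meaning cytotoxicity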
Outline: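 HCT116 p53-bla cells, 4000/well, dosed after 5 h plating (217-fold dilution of DMSO stocks) and incubated 16 h at 37C. Viability taken as cellular ATP by CellTiter-Glo luminescence after 30 min RT; signal loss marks cytotoxicity.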

[2] = TOX21_p53_BLA_p3_viability: Viability Assessment in the Tox21 HCT-116 p53 Agonism Beta-lactamase Assay, Phase 3 (AID 2283593);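 also: cells exposed to compound for 16 h before reading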
Outline: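 HCT116 cells, 4000/well, dosed 5 h after plating by pin transfer (217-fold dilution from DMSO stock) and incubated 16 h at 37C, 5% CO2. Viability read as ATP luminescence with CellTiter-Glo after 30 min at room temperature.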

[3] = target: Cellular tumor antigen p53 (Homo sapiens) (UniProt P04637); experiment: TOX21_p53_BLA_p3_ratio: Tox21 HCT-116 p53 Agonism Beta-lactamase Assay, Ratio, Phase 3 (AID 2283596)
Outline: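 HCT116 p53-bla cells (4000/well) given compound in DMSO (217-fold dilution) after 5 h, incubated 16 h at 37C. CCF4-AM substrate 2 h at room temperature; 460/530 nm emission ratio, gain fitted against DMSO.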

[4] = TOX21_p53_BLA_p4_viability: Viability Assessment in the Tox21 HCT-116 p53 Agonism Beta-lactamase Assay, Phase 4 (AID 2283597);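 also: hits lower the luminescence signal meaning cytotoxicity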
Outline: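 We seeded HCT116 p53 reporter cells at 4000/well and waited 5 h. We then added compounds in DMSO at a 217-fold dilution and incubated for 16 h. Viability was read as CellTiter-Glo luminescence after 30 min at RT.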

[5] = target: Cellular tumor antigen p53 (Homo sapiens) (UniProt P04637); experiment: TOX21_p53_BLA_p5_ratio: Tox21 HCT-116 p53 Agonism Beta-lactamase Assay, Ratio, Phase 5 (AID 2283599)
Outline: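 HCT-116 p53-bla cells (4000/well) plated 5 h, dosed with compound (217-fold DMSO dilution) for 16 h at 37 C; CCF4-AM substrate 2 h at room temperature. Activity is the 460/530 nm emission ratio (405 nm excitation), fitted in gain-of-signal direction versus DMSO.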

[6] = target: Cellular tumor antigen p53 (Homo sapiens) (UniProt P04637); experiment: TOX21_p53_BLA_p2_ratio: Tox21 HCT-116 p53 Agonism Beta-lactamase Assay, Ratio, Phase 2 (AID 2283592)
Outline: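 In this cell-based reporter format, HCT116 cells were dosed with chemicals delivered from DMSO by 217-fold dilution and incubated 16 h at 37C. Emission at 460 and 530 nm after 2 h CCF4-AM loading provided the ratio, fitted upward versus DMSO.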

[7] = target: Cellular tumor antigen p53 (Homo sapiens) (UniProt P04637); experiment: TOX21_p53_BLA_p4_ratio: Tox21 HCT-116 p53 Agonism Beta-lactamase Assay, Ratio, Phase 4 (AID 2283601)
Outline: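 HCT-116 p53 beta-lactamase reporter cells (4000/well) preincubated 5 h, then compound (217-fold dilution of DMSO stock) for 16 h at 37C. CCF4-AM substrate added 2 h at room temperature; 460/530 nm emission ratio fitted upward versus DMSO.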

[8] = CCTE_Harrill_HTTr_Viability_MCF7: CCTE's 6-hour Cell Viability Assessment for the High-Throughput Transcriptomics (HTTr) Platform, in MCF-7 cells cultured in DMEM + 10% fetal bovine serum, Harrill Lab (AID 2284010; active = hit-call score of the fitted dose curve at least 0.9, where 1 is the maximum; inactive = score below 0.9)
Outline: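 Viability measured through PI dye exclusion by high-content imaging at 6 h post-dosing.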

[9] = CCTE_Harrill_HTTr_Apoptosis_MCF7: CCTE's 6-hour Apoptosis Assessment for the High-Throughput Transcriptomics (HTTr) Platform, in MCF-7 cells cultured in DMEM + 10% fetal bovine serum, Harrill Lab (AID 2284011; active = hit-call score of the fitted dose curve at least 0.9, where 1 is the maximum; inactive = score below 0.9)
Outline: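 Read-out: CellEvent Caspase 3/7 Green signal by high content imaging, gain-of-signal indicating apoptosis. MCF-7 cells, DMEM + 10% FBS, eight-point dilution series, 6 h exposure. Curves fitted bidirectionally relative to DMSO negative control.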

[10] = TOX21_p53_BLA_p5_viability: Viability Assessment in the Tox21 HCT-116 p53 Agonism Beta-lactamase Assay, Phase 5 (AID 2283600)
Outline: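 Compounds, pinned from DMSO at 217-fold dilution, were left on the cells for 16 h. The viability endpoint was ATP content measured by CellTiter-Glo luminescence, where falling signal reflects cytotoxicity.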

Measured: outcome

Sequence of Cellular tumor antigen p53 (Homo sapiens) (P04637 whole entry, looked up): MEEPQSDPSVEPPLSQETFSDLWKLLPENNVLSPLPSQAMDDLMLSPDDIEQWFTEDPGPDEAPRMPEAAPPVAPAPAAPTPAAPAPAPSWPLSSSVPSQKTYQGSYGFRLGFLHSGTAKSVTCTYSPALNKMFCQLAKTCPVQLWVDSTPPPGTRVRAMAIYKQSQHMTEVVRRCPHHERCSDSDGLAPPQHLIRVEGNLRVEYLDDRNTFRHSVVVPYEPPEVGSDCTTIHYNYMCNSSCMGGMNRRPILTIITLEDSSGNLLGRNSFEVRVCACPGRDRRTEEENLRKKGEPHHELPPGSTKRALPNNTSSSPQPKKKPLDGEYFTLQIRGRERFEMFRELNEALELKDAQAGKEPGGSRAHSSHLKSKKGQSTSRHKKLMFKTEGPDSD

ClCc1ccccc1
inactive: [1] | [2] | [3] | [4] | [5]

OCCSSCCO
inactive: [1] | [6] | [7] | [8] | [9]

BrCCCCCCBr
inactive: [1] | [2] | [3]

CC(Cc1ccccc1)NCc1ccccc1Cl (stereo unspecified)
inactive: [1] | [2] | [3] | [4] | [5] | [10] | [7]

CN[C@@]1(c2ccccc2Cl)CCCCC1=O
inactive: [1] | [2] | [3] | [4] | [5] | [10] | [7]

CC(=O)C(Cl)Cl
inactive: [1] | [2] | [3] | [4] | [5] | [10] | [7]

C=CC(C)=O
inactive: [1] | [2] | [3] | [4] | [5] | [10] | [7]
